Assay results reported in paper PMC7862700, “An all-to-all approach to the identification of sequence-specific readers for epigenetic DNA modifications on cytosine”.

Tests used:
Test in all cases: DAPPL (digital affinity profiling via proximity ligation, sequencing); 10 mM Tris-HCl pH 7.5, 50 mM NaCl, 1 mM DTT, 4% glycerol, room temperature, 30 min; GST-TFs on glutathione beads, 16-mer random dsDNA library, 0.1% formaldehyde crosslink after washing; high values mean tight binding
Details in all cases: protein: recombinant; tags: N-terminal GST; dsDNA, one strand shown
[1] = molecular target: T1, FLI1 (Homo sapiens, UniProt Q01543 1-452)
T1 sequence: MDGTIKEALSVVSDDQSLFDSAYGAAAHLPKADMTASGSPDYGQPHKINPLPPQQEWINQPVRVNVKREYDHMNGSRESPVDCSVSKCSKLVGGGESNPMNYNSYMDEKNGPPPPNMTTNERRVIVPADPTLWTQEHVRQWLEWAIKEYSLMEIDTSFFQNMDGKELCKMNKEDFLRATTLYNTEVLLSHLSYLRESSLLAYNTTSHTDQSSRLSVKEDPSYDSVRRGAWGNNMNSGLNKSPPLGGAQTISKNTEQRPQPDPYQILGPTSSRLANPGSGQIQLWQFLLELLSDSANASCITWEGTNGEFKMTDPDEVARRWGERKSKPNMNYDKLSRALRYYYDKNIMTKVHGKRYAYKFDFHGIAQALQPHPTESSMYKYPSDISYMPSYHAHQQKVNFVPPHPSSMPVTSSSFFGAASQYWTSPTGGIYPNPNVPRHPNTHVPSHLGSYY
Summary of the method: (§1)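 Binding signal is given per hexamer as its read frequency for a factor divided by its frequency in the tag-only sample. GST-fused human transcription factors were expressed in yeast, captured on glutathione beads, barcoded with DNA and pooled with that sample, then incubated with 200 nmole of a 16-mer random double-stranded DNA library in Tris/NaCl/DTT/glycerol buffer for 30 min at room temperature. The pools were then washed, crosslinked, proximity-ligated, amplified by PCR and sequenced on an Illumina NextSeq500.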

[2] = molecular target: T2, ELK1 (Homo sapiens, UniProt P19419 1-428)
T2 sequence: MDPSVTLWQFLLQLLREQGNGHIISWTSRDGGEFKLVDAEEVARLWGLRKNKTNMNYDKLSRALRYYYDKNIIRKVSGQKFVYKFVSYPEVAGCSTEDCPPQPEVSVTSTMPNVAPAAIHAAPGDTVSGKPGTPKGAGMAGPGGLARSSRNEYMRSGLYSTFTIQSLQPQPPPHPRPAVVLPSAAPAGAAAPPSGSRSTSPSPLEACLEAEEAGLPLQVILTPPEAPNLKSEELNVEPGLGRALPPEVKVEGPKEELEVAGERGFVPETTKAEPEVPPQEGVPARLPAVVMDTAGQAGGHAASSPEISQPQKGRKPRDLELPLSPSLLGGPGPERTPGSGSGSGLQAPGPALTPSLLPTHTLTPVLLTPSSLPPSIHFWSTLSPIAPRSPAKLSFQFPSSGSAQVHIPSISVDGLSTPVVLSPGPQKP
Summary of the method: as §1

[3] = molecular target: T3, GABPA (Homo sapiens, UniProt Q06546 1-454)
T3 sequence: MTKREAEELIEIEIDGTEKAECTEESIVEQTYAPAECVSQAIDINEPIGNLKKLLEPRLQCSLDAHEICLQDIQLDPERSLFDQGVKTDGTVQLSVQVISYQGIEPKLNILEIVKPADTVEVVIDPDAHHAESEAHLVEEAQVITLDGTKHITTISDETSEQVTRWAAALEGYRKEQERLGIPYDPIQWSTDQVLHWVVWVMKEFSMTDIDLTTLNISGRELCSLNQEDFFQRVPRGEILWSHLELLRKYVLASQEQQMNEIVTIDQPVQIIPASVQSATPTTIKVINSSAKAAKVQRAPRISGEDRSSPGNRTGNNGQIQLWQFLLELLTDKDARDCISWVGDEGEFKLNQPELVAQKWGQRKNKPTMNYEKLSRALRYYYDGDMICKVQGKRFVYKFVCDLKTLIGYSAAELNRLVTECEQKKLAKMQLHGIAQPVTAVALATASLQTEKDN
Summary of the method: as §1

[4] = molecular target: T4, ERG (Homo sapiens, UniProt P11308 1-479)
T4 sequence: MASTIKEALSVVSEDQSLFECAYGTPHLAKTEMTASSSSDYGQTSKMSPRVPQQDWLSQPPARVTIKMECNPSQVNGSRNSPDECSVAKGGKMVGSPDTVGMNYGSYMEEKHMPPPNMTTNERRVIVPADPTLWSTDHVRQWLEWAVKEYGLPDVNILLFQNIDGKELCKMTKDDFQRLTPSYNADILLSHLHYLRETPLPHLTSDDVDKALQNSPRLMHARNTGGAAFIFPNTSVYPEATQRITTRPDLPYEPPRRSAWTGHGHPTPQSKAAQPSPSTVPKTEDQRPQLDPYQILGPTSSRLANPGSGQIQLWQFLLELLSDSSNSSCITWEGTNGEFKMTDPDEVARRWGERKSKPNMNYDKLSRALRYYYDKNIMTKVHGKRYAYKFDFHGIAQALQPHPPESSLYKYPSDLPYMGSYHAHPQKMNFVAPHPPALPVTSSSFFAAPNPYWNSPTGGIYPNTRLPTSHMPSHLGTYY
Summary of the method: as §1

[5] = molecular target: T5, EHF (Homo sapiens, UniProt Q9NZC4 1-300)
T5 sequence: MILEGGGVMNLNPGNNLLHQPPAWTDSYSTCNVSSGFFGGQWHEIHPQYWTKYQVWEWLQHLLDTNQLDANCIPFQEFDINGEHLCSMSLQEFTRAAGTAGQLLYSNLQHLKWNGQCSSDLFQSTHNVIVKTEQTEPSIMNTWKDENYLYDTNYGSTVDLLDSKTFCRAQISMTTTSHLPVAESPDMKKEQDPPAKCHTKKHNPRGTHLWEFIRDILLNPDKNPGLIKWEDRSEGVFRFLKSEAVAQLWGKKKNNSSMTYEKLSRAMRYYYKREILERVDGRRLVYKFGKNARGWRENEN
Summary of the method: as §1

[6] = molecular target: SPI1 (Homo sapiens, UniProt P17947 1-270)
Summary of the method: as §1

[7] = molecular target: SPIB (Homo sapiens, UniProt Q01892 1-262)
Summary of the method: as §1

[8] = molecular target: T6, ELK3 (Homo sapiens, UniProt P41970 1-407)
T6 sequence: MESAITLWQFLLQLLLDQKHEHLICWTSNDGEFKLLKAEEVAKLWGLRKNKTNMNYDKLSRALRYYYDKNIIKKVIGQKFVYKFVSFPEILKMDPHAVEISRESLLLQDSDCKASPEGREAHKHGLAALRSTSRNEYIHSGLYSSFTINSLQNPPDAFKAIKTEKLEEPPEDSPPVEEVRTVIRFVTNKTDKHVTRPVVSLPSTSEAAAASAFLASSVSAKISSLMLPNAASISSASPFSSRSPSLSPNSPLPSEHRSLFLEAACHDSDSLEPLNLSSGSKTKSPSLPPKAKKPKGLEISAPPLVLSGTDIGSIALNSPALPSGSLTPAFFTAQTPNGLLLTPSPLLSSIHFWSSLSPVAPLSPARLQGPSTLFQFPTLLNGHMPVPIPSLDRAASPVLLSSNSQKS
Summary of the method: as §1

[9] = molecular target: ETV5 (Homo sapiens, UniProt P41161 1-510)
Summary of the method: as §1

[10] = molecular target: T7, SPIC (Homo sapiens, UniProt Q8N5J4 1-248)
T7 sequence: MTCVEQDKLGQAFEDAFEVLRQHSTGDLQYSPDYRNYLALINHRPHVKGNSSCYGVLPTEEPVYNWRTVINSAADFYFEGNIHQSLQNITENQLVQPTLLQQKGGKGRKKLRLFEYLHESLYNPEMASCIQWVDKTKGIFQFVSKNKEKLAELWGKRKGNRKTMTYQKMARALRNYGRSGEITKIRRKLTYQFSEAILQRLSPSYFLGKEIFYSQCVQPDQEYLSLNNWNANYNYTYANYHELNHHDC
Summary of the method: as §1

[11] = molecular target: ELF4 (Homo sapiens, UniProt Q99607 1-663)
Summary of the method: as §1

[12] = molecular target: ETV1 (Homo sapiens, UniProt P50549 1-477)
Summary of the method: as §1

[13] = molecular target: T8, ERF (Homo sapiens, UniProt P50548 1-548)
T8 sequence: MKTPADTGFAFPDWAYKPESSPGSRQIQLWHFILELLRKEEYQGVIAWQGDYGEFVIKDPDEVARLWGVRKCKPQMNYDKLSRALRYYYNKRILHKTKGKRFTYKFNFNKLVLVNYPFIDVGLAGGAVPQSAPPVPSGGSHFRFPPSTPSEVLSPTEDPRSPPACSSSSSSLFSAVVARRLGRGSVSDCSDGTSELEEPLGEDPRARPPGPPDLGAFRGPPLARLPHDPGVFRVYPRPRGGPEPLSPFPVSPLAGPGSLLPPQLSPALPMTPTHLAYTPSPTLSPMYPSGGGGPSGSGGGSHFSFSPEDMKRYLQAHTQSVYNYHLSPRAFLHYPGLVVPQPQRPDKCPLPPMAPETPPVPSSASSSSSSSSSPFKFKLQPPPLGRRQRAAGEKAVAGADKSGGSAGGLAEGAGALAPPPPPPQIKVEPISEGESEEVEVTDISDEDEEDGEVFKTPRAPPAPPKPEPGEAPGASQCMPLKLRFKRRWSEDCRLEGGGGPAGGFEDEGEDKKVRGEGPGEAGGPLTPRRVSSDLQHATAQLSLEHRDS
Summary of the method: as §1

[14] = molecular target: T9, ETV3L (Homo sapiens, UniProt Q6ZN32 1-361)
T9 sequence: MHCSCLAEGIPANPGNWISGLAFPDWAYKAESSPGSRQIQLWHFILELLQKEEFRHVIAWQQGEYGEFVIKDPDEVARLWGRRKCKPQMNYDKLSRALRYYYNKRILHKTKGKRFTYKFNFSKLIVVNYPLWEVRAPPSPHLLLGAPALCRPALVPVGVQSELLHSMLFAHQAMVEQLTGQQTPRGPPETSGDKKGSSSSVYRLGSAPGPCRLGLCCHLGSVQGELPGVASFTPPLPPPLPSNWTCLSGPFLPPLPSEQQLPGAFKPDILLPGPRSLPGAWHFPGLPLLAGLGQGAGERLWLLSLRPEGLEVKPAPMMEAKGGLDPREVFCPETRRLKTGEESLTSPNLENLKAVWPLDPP
Summary of the method: as §1

[15] = molecular target: T10, ELF5 (Homo sapiens, UniProt Q9UKW6-2 1-255)
T10 sequence: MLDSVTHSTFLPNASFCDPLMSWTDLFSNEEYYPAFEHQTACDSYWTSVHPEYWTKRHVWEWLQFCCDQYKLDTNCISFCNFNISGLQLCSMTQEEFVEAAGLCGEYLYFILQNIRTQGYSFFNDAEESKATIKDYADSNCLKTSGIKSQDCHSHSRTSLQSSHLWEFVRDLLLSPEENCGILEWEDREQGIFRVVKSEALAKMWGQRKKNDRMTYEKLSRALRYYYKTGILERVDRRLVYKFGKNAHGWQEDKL
Summary of the method: as §1

[16] = molecular target: T11, ETV3 (Homo sapiens, UniProt P41162-2 1-143)
T11 sequence: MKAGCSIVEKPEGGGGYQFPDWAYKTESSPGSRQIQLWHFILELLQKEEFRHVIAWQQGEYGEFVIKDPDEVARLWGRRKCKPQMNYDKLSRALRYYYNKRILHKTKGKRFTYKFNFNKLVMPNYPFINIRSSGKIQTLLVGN
Summary of the method: as §1

[17] = molecular target: ETV6 (Homo sapiens, UniProt P41212 1-452)
Summary of the method: as §1

Sequence of SPIB (Q01892 whole entry): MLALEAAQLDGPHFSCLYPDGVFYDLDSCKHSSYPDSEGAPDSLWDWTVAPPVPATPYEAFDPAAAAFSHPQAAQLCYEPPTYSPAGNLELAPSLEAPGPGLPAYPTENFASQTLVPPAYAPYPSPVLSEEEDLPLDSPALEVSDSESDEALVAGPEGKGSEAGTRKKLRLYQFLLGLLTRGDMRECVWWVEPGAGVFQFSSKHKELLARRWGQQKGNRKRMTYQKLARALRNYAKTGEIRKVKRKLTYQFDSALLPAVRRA
Sequence of ETV5 (P41161 whole entry): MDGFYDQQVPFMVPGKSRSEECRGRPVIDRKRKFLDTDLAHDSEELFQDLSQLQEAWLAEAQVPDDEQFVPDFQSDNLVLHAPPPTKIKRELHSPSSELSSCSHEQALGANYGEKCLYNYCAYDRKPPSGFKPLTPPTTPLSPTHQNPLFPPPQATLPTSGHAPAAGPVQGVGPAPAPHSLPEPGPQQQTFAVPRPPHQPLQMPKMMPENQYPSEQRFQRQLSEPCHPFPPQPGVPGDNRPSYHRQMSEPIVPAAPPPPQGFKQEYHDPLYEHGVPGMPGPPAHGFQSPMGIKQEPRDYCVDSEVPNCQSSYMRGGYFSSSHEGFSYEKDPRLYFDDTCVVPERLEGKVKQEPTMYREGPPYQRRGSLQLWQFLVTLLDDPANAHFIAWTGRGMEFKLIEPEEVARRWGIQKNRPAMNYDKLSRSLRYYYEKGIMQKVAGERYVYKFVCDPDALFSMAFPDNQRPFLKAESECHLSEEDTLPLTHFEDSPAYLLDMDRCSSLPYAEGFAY
Sequence of ETV1 (P50549 whole entry): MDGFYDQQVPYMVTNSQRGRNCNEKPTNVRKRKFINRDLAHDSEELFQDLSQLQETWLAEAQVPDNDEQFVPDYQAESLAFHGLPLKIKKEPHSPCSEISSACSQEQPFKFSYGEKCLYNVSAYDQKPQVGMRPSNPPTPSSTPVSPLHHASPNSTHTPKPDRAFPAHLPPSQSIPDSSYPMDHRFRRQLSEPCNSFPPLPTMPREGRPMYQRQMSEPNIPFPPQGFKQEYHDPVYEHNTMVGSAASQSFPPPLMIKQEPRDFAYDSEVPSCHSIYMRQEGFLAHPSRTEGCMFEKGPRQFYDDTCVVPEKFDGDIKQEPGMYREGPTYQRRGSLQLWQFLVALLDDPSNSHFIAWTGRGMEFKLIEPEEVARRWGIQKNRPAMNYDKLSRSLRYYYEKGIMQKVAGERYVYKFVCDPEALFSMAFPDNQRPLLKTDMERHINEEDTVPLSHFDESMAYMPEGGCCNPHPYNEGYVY
Sequence of ELF4 (Q99607 whole entry): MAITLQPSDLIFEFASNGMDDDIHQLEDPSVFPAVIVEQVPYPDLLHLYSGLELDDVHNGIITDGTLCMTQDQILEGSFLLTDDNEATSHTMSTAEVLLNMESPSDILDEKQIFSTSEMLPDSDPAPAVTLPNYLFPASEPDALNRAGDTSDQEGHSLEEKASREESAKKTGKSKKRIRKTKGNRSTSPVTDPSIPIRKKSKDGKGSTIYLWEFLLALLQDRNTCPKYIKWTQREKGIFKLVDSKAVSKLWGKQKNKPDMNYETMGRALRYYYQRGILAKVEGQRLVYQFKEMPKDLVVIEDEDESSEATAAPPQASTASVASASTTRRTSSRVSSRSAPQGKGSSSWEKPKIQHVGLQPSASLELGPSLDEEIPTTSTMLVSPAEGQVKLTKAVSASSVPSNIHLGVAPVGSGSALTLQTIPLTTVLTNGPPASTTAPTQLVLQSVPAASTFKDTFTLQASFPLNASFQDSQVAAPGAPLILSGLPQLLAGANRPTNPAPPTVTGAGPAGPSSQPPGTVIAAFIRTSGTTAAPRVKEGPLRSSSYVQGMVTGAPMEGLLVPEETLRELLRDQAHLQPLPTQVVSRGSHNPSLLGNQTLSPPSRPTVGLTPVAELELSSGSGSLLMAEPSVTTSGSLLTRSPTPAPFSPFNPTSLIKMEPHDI
Sequence of ETV6 (P41212 whole entry): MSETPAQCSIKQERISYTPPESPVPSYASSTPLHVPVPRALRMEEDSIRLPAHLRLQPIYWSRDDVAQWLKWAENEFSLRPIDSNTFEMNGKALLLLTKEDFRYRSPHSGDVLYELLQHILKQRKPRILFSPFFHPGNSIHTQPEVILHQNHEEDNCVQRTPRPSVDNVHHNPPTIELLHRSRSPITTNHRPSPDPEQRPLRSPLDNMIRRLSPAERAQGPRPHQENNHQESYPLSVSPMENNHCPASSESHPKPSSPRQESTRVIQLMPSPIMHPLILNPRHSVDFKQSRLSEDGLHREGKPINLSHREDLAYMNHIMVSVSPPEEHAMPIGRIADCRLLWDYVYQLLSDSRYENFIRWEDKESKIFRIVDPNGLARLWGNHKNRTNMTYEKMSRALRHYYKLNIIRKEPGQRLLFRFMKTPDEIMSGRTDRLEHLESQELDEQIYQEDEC

For ATAAGG, the binding signal [1] was 1.07 fold enrichment (6-mer frequency, TF over GST control), the binding signal [2] was 1.01 fold enrichment (6-mer frequency, TF over GST control) and the binding signal [3] was 1.02 fold enrichment (6-mer frequency, TF over GST control). The binding signal [4] was 1.07 fold enrichment (6-mer frequency, TF over GST control), the binding signal [5] was 1.05 fold enrichment (6-mer frequency, TF over GST control) and the binding signal [6] was 1.05 fold enrichment (6-mer frequency, TF over GST control). For the same sequence, the binding signal [7] was 1.01 fold enrichment (6-mer frequency, TF over GST control), the binding signal [8] was 1.19 fold enrichment (6-mer frequency, TF over GST control) and the binding signal [9] was 1.04 fold enrichment (6-mer frequency, TF over GST control). For the same sequence, the binding signal [10] was 1.12 fold enrichment (6-mer frequency, TF over GST control), the binding signal [11] was 1.06 fold enrichment (6-mer frequency, TF over GST control) and the binding signal [12] was 1.03 fold enrichment (6-mer frequency, TF over GST control). The binding signal [13] was 1.05 fold enrichment (6-mer frequency, TF over GST control), the binding signal [14] was 1.01 fold enrichment (6-mer frequency, TF over GST control) and the binding signal [15] was 1.25 fold enrichment (6-mer frequency, TF over GST control). For the same sequence, the binding signal [16] was 1.05 fold enrichment (6-mer frequency, TF over GST control) and the binding signal [17] was 1.07 fold enrichment (6-mer frequency, TF over GST control).
